Where “and” joins values, the source holds several entries; their conditions need not be identical. Identical values can stand only once. Screen size: about 260,000 compounds; about 1,500 (0.58%) were called active. Another 5% or so got no clear call; they are omitted.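 The calls were made as follows: active = inhibition above a set limit at one or more doses, reproduced on every date tested; inconclusive = results disagree between test dates, or hit never tested in dose response; inactive = the rest.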 Only a sample is shown. Entries with a potency or affinity are not part of this list.
These compounds were tested against Virion infectivity factor (Human immunodeficiency virus type 1 group M subtype B (isolate BH10)) + Virion infectivity factor (Human immunodeficiency virus type 1 group M subtype B (isolate BRU/LAI)) + Virion infectivity factor (Human immunodeficiency virus type 1 group M subtype B (isolate PCV12)) + Virion infectivity factor (Human immunodeficiency virus type 1 group M subtype B (isolate HXB2)) + DNA dC->dU-editing enzyme APOBEC-3G (Homo sapiens) (UniProt P69720+P69721+P69722+P69723+Q9HC16) (assay: HIV-1 Vif–A3G interaction blockers – biochemical, TR-FRET, GST-Vif 1-94, biotin-A3G peptide, dose response retest, primary screen (AID 1117319;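 also: Vif residues 1-94 fused to GST binding biotinylated APOBEC3G peptide 110-148; 0% = full assay without inhibitor and 100% = GST in place of GST-Vif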)). Settings: TR-FRET GST-Vif / biotin-A3G peptide binding; active compounds read high.

inhibition, inactive:
Cc1ccc(C)c(Nc2nc(-c3ccncc3)nc3ccccc23)c1 -7.92%
O=C(OCc1ccccn1)c1ccc(COc2ccc3ccccc3c2)o1 14.9%
N#CC(C(=O)NCCc1ccccc1)c1nc2ccccc2nc1N1CCOCC1 (stereo not given) -2.43%
CCCCCCNC(=O)C(C#N)c1nc2ccccc2nc1N1CCOCC1 (stereo not given) 5.51%
Cc1nn(-c2ccccc2)c2sc(C(=O)N3CCCCC3)cc12 -2.58%
CCCCN1C(=O)C(=O)N(CC(=O)c2ccc[nH]2)C1=O 5.74%
CCOC(=O)N1CCC(n2c(SCC(=O)Nc3nccs3)nc3ccsc3c2=O)CC1 -7.21% and 20.2%
COc1ccc(NC(=S)NCc2cccs2)cc1 0.47%
COC(=O)c1[nH]c2ccccc2c1NC(=O)CN1CCN(Cc2ccc3c(c2)OCO3)CC1 -1.82%
CCN(CC(=O)Nc1c(C(=O)OC)[nH]c2ccc(Cl)cc12)c1ccc2c(c1)OCO2 0.99%
COc1ccc(OCCN(C)C(=O)c2cccc(S(=O)(=O)N(C)c3ccccc3)c2)cc1 -4.53%
CN(C)c1ccc(/C=C/C=C2/SC(=S)N(c3ccccc3)C2=O)cc1 19.3%
O=C1S/C(=C\c2cccs2)C(=O)N1c1ccc(O)cc1 -10.4%
Cn1cccc1/C=C1\SC(=O)N(c2ccc(O)cc2)C1=O 4.46%
O=C(O)c1ccc(N2C(=O)/C(=C/C=C/c3ccccc3)SC2=S)cc1 7.15%
CC1(C)N=C(c2ccc(Cl)cc2)C(=O)N1 -0.69%
CNC(=O)c1ccsc1NC(=O)C1CCCN1S(=O)(=O)c1cccs1 (stereo not given) -0.6%
Cc1ccccc1-c1ccc(/C=C2/SC(N3CCOCC3)=NC2=O)o1 6.07%
NC1=NC(=O)/C(=C/c2cccs2)S1 10%
O=C1N=C(N2CCOCC2)S/C1=C\c1ccc(-c2ccccc2Cl)o1 21.8%
O=C1N=C(N2CCOCC2)S/C1=C\c1cccs1 -6.4%
O=C1N=C(N2CCCC2)S/C1=C\c1ccccc1 27.9%
NC1=NC(=O)C(=Cc2ccccc2)S1 1.08%
O=C1N=C(N2CCOCC2)S/C1=C/c1cccs1 1.92%
Cc1ccc(-c2ccc(/C=C3\SC(N4CCOCC4)=NC3=O)o2)cc1 6.18%
O=C(CCc1nnc(CCc2ccccc2)o1)N1CCCCC1CCn1cccn1 (stereo not given) -2.83%
CC(=O)NCCn1c(SCc2ccc(C)cc2C)nc2ccccc2c1=O -4.41%
COCc1cc(=O)[nH]c(N2CCN(C(=O)c3ccco3)CC2)n1 -8.81%
CCOc1ccc(NC(=O)c2cc3c(=O)n(C)c4ccccc4c3n2C)cc1 -12%
O=C(CNC(=O)c1cc2ccccc2o1)NCc1cccs1 15.4%
Clc1ccc(NCn2cncn2)nc1 10.8%
CCc1cccc(C)c1NC(=O)CO/N=C(\C)c1cc2ccccc2o1 -0.14%
CC(OC(=O)CCC1CCCCC1)C(=O)Nc1ccc(S(N)(=O)=O)cc1 (stereo not given) 6.23%
O=C(O)c1cccc(-c2ccccc2)c1O 2.46%
O=C(O)c1cccc2cc(-c3ccccc3)oc(=O)c12 3%
Cc1oc2c(O)c(O)ccc2c(=O)c1-c1cnn(-c2ccccc2)c1 28.2%
Nc1c(O)ccc2c1C(=O)c1ccccc1C2=O 10.2%
CCOC(=O)C(C#N)=C1CCN(Cc2ccccc2)CC1 -5.62%
Cc1ccc(C(=O)NC(=S)Nc2ccc(S(=O)(=O)N3CCN(C)CC3)cc2)cc1 1.48%
CN1CCN(S(=O)(=O)c2ccc(NC(=S)NC(=O)c3ccccc3)cc2)CC1 0.13%
COc1ccc(CNC(=O)COC(=O)c2c(NC(C)=O)sc(C)c2C)cc1OC 1.62%
O=C(O)C1CC(=O)N(c2ccc(OCc3ccc(Cl)cc3Cl)cc2)C1 (stereo not given) 4.2%
N#CC(C#N)=c1ccc2c(c1)N1C3=C(CCCC3)CC3CCCCC31N=2 (stereo not given) 20.5%
CC(CCc1ccccc1)NC(=O)C1CCN(S(=O)(=O)N2CCOCC2)CC1 (stereo not given) -3.69%
O=C(O)c1ccc(-n2nc(C(F)(F)F)c3c2CCCC3)cc1 0.77%
COC(=O)c1ccc(-n2nc(C(F)(F)F)c3c2-c2ccoc2CC3)cc1 14.2%
O=C(CCn1c(=S)oc2ccccc21)NC1CCCCCCC1 -0.87%
CCCC1CC(C#N)N(N(C)C)C1=C(C#N)C#N (stereo not given) -4.37%
CN1c2ccccc2C(O)=C(C(=S)Nc2ccc(F)c(Cl)c2)S1(=O)=O -0.79%
Cc1ccc(NC(=S)C2=C(O)c3sccc3N(C)S2(=O)=O)cc1 10.2%
CC(C)n1ncc2c(C(=O)NCCc3ccc(S(N)(=O)=O)cc3)cc(C3CC3)nc21 1.54%
COc1ccc(CCNC(=O)Cn2cnc3c(cnn3C(C)(C)C)c2=O)cc1OC -3.55%
COc1ccc(C(=O)Nc2nc3ccc(S(C)(=O)=O)cc3s2)cc1 -53.8%
Cc1cc(C)nc(NS(=O)(=O)c2ccc(N/C=C/C(=O)c3ccc(Cl)c(Cl)c3)cc2)n1 32.2%
Cc1ccc(C(=O)OCC(=O)Nc2ccc(S(N)(=O)=O)cc2)c(O)c1 -10.3%
Cc1ccc(NC(=O)COC(=O)c2ccc(S(=O)(=O)N3CCCC3)cc2)cc1 -1.07%
Cc1ccc(NC(=O)CNc2cccc(C)c2C)c(C)c1 21.8%
CN(C)c1ccc(N=Nc2ccc(S(N)(=O)=O)cc2)cc1 5.84%
NS(=O)(=O)c1ccc(N=Nc2c(O)ccc3ccccc23)cc1 9.6%
Nc1nc(N)c(N=Nc2ccc(S(N)(=O)=O)cc2)c(=O)[nH]1 1.9%
Cc1c(C#N)c(O)[nH]c(=O)c1N=Nc1ccc(S(N)(=O)=O)cc1 3.16%
CCOC(=O)c1csc(NC(=O)CN2CCOCC2)n1 -8.71%
Cc1cccc(N2CCN(Cc3nc(-c4cccc(Oc5ccccc5)c4)oc3C)CC2)n1 3.4%
CCN(CC)S(=O)(=O)c1cccc(NC(=O)C2SC(=Nc3ccc(C)cc3C)C(C(=O)NCC3CCCO3)=C2N)c1 (stereo not given) 2.72%
Cc1cc2cc(C(=O)N3CCc4c([nH]c5ccccc45)C3c3ccccn3)ccc2o1 (stereo not given) 10.8%
Cc1ccc(C)c(NC(=O)C2CC=CCC2C(=O)O)c1 (stereo not given) -2.09%
O=C(c1ccccc1)c1ccccc1C(=O)N1CCOCC1 5.31%
COc1ccccc1C1CCN(C(=O)c2ccccc2)CC1 6.08%
O=C(O)C1C=CC(C(=O)O)c2ccccc21 (stereo not given) -4.89%
O=C(c1ccccc1O)N1CCOCC1 -1.64%
CC(=O)N1c2ccc(Cl)cc2C2C=CCC2C1c1cccc2ccccc12 (stereo not given) 19.4%
COc1cccc(C2Nc3c(F)cc(Br)cc3C3C=CCC32)c1OC (stereo not given) 5.44%
CCC(C)[C@H](NC(=O)C1CCN(C(=O)[C@H](Cc2ccccc2)NC(=O)OC(C)(C)C)CC1)C(=O)O (stereo not given in full) 7.73%
Cc1ccc(C(=O)NNC(=O)c2ccc3ccccc3c2)cc1 1.23%
O=C(c1ccc(S(=O)(=O)N2CCCCCC2)cc1)N1CCN(c2ccccn2)CC1 -5.37%
Cc1cc(C(=O)N2CCc3c([nH]c4ccccc34)C2c2c(F)cccc2Cl)no1 (stereo not given) -4.57%
O=C(Nc1ccc(S(=O)(=O)N2CCOCC2)cc1)c1cc(-c2ccccc2O)n[nH]1 -5.69%
CSCCC(NS(=O)(=O)c1ccc(C)cc1)C(=O)NCC(C)(C)N1CCOCC1 (stereo not given) 26.5%
CCOc1cc(C(=O)Oc2cc(C)[nH]c(=O)c2[N+](=O)[O-])cc(OCC)c1OCC -2.15%
CC(C)C(=O)Nc1nnc(-c2ccco2)s1 -4.43%
CCCC(=O)Nc1nnc(-c2ccco2)s1 5.96%
O=C(COC(=O)Cn1cnc2ccccc2c1=O)NCc1ccccc1 -5.43%
Cc1nn(Cc2ccccc2)c(C)c1C(=O)OCC(=O)c1cc(C)n(CC(F)(F)F)c1C 13.3%
COCCn1c(C)cc(C(=O)COC(=O)c2c(C)nn(Cc3ccccc3)c2C)c1C 15.2%
C=CCOc1ccc(CNc2nccs2)cc1OC -2.98%
Cn1nnnc1SCc1cc(=O)n2ccsc2n1 8.97%
COc1ccc(OCCNC(=S)Nc2cccc3ccccc23)cc1 2.41%
O=C(NC(NC(=S)Nc1cccc(C(=O)O)c1)C(Cl)(Cl)Cl)OCc1ccccc1 (stereo not given) 16%
CCCCOC(=O)c1cc(C)nc2ccc(Br)cc12 10.8%
CC1=C(C(=O)Nc2ccccc2)C(c2ccco2)NC(=O)N1 (stereo not given) -0.31%
CC1=C(C(=O)Nc2ccccc2)C(c2ccco2)NC(=S)N1 (stereo not given) -0.58%
N#C/C(=C\c1cccs1)C(=O)N1CCOCC1 4.24%
CCOc1ccc(-n2cc(C(=O)NCCOC)c3cc(OC)c(OC)cc3c2=O)cc1 -0.11%
CC1=CCC2C(=O)N(c3ccc4ccccc4n3)C(=O)C2C1 (stereo not given) 3.04%
O=C(COC(=O)c1n[nH]c(=O)c2ccccc12)c1ccc(Cl)cc1 -6%
